The values that follow come from PubChem BioAssay AID2205 (University of Pittsburgh Molecular Library Screening Center, 2009).

Screen size: about 200,000 compounds; about 1,600 (0.8%) were called active.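 How the source made its calls: active means plate Z-score above 3 for both tubulin-high and condensed-nucleus cell shares, with cell loss under 80%, at 10 µM; inactive means the rest, inconclusive results apart.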 For the sample, actives were picked, then their nearest neighbours and some compounds at random.

The nature of this assay: microtubule stabilizers in HeLa cells, primary screen, imaging, high-content imaging (AID 2205).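 On % tubulin-high responders: anti alpha tubulin signal scored within the nucleus-defined area of each cell.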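 On toxicity: 0% = mean cell density of plate MIN control wells and 100% = no cells.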 Particulars: HeLa tubulin immunostaining HCS, 24 h, at 10 µM; % Hoechst-high responders: measured here: nuclear condensation Hoechst responders, stronger effect = higher value, share of cells brighter than vehicle mean+2SD; % tubulin-high responders: stronger effect = higher value, share of cells brighter than vehicle mean+2SD; toxicity: measured here: cytotoxicity by cell density.
As to `CCOc1ccc(C2c3[nH]c4ccccc4c3CCN2Cc2cn(CC)nc2C)cc1` (stereo not given), the % Hoechst-high responders is 3.06%, the % tubulin-high responders was 2.78% (inactive) and the toxicity was 2.13%.

For the compound `CCC1(C(=O)c2ccccc2)C(c2cccc([N+](=O)[O-])c2)C1(C(=O)OC)C(=O)OC` (stereo not given), the % Hoechst-high responders was determined as 2.35%, the % tubulin-high responders was 3.4% (inactive) and the toxicity amounted to 3.29%.

Turning to `CC(C)CNC(=O)CC(NCC(C)C)C(=O)O` (stereo not given), the % Hoechst-high responders turned out to be 2.02%, the % tubulin-high responders is 2.59% (inactive) and the toxicity was 6.47%.

For the compound `COc1ccc(-n2nnnc2-c2nc3ccccc3s2)cc1`, the % Hoechst-high responders was determined as 2.51%, the % tubulin-high responders was 4.84% (inactive) and the toxicity was 1.66%.

Consider `Cc1ccc(-n2c(C)cc(C(=O)CSc3nnc4ccccn34)c2C)cc1`, for which the % Hoechst-high responders came out at 2.88%, the % tubulin-high responders is 3.52% (inactive) and the toxicity worked out at 5.15%.

Regarding `Oc1ccc(Cl)cc1/C=N/c1nc2ccccc2[nH]1`, the % Hoechst-high responders came to 3.67%, the % tubulin-high responders was 2.45% (inactive) and the toxicity worked out at 20.5%.

Turning to `CC(=O)c1ccc(S(=O)(=O)Nc2ccc(C(=O)NCC(c3ccccc3)N(C)C)cc2)cc1` (stereo not given), the % Hoechst-high responders stood at 1.41%, the % tubulin-high responders was 1.91% (inactive) and the toxicity is 3.99%.

In the case of `O=C(Nc1ccon1)c1sc2ccccc2c1Cl`, the % Hoechst-high responders worked out at 2.6%, the % tubulin-high responders was 2.29% (inactive) and the toxicity came to 5.2%.

With `CNC(=S)N/N=C/c1cn(Cc2ccc(C)cc2)c2ccccc12`, the % Hoechst-high responders amounted to 11.2%, the % tubulin-high responders was 25.5% (active) and the toxicity was found to be 51.6%.

For the compound `CC(C)C(=O)NC(=S)Nc1ccccc1F`, the % Hoechst-high responders was determined as 1.63%, the % tubulin-high responders was 3.48% (inactive) and the toxicity stood at 5.15%.

In the case of `CC1CCc2c(sc3nc4n(c(=O)c23)CCS4)C1` (stereo not given), the % Hoechst-high responders turned out to be 1.5%, the % tubulin-high responders was 1.55% (inactive) and the toxicity stood at 8.83%.

As for `CCC(=O)/C(=C(/O)c1ccccc1)c1nc2ccccc2[nH]1`, the % Hoechst-high responders was found to be 1.47%, the % tubulin-high responders was 1.53% (inactive) and the toxicity came out at 1.79%.

With `Cc1ccc2nc(-c3cccc(Br)c3)cc(C(=O)Nn3cnnc3)c2c1`, the % Hoechst-high responders amounted to 3.03%, the % tubulin-high responders was 6.01% (inactive) and the toxicity was 5.1%.

With `CC(C(=O)NCC1CCCCC1)N(C)Cc1cccc(Cl)c1` (stereo not given), the % Hoechst-high responders was determined as 0.921%, the % tubulin-high responders is 4.54% (inactive) and the toxicity is 21.1%.

As to `CCc1cc2cc(OC)ccc2nc1SCC(=O)Nc1cc(OC)c(OC)cc1C(=O)O`, the % Hoechst-high responders was 1.91%, the % tubulin-high responders was 2.13% (inactive) and the toxicity stood at 7.82%.

On to `Cc1cccc(C(=O)Nc2ccccc2C(=O)NCc2cccnc2)c1`, for which the % Hoechst-high responders was found to be 2.76%, the % tubulin-high responders was 2.92% (inactive) and the toxicity amounted to 4.59%.

Turning to `O=C(COC(=O)Cn1cnc2ccccc2c1=O)NCc1ccccc1Cl`, the % Hoechst-high responders was 1.88%, the % tubulin-high responders was 6.58% (inactive) and the toxicity worked out at 5.1%.

Take `Cc1ccc(S(=O)(=O)N(C)C)cc1NC(=O)COC(=O)C1COc2ccccc2O1` (stereo not given): the % Hoechst-high responders was 2.45%, the % tubulin-high responders was 3.07% (inactive) and the toxicity worked out at 5.9%.

For the compound `Cc1nn(C)cc1/C=N/NC(=O)c1sc2ccccc2c1Cl`, the % Hoechst-high responders amounted to 0.999%, the % tubulin-high responders is 1.5% (inactive) and the toxicity was determined as 12.2%.

As for `Cc1ccc2nc(-c3ccncc3)cc(C(=O)Nc3ccc(OC(F)F)cc3)c2c1`, the % Hoechst-high responders was 37%, the % tubulin-high responders is 13.9% (active) and the toxicity was determined as 27.1%.

In the case of `COc1ccccc1CNC(=O)c1cc(=O)c2ccccc2o1`, the % Hoechst-high responders stood at 2.39%, the % tubulin-high responders was 1.71% (inactive) and the toxicity worked out at 11.9%.

As to `CCCCn1c(N)c(N(CC)C(=O)/C=C/c2ccco2)c(=O)[nH]c1=O`, the % Hoechst-high responders was 2.6%, the % tubulin-high responders was 6.6% (inactive) and the toxicity stood at 4.9%.

On to `CCc1nnc(NS(=O)(=O)c2ccc(N=Cc3c(C)[nH]n(-c4ccc(C)cc4)c3=O)cc2)s1`, for which the % Hoechst-high responders was 2.28%, the % tubulin-high responders was 1.91% (inactive) and the toxicity stood at 6.1%.

On to `O=c1oc(-c2ccco2)nc2sc3c(c12)CCCCC3`, for which the % Hoechst-high responders is 2.16%, the % tubulin-high responders is 1.31% (inactive) and the toxicity was 7.63%.

As for `Cc1nnc(NC(=O)CSc2nccn2-c2cccc(C)c2C)s1`, the % Hoechst-high responders came to 21%, the % tubulin-high responders was 19.7% (active) and the toxicity worked out at 64.4%.

Consider `COC(=O)C1=C(Nc2ccc(OC)cc2)C=C(C)C(C(=O)OC)C1c1ccc(C)cc1` (stereo not given), for which the % Hoechst-high responders came out at 1.91%, the % tubulin-high responders is 2.3% (inactive) and the toxicity worked out at 12.1%.

On to `CCOc1[nH]n(-c2ccc(Cl)cc2)c(=O)c1C=Nc1ccc(O)cc1`, for which the % Hoechst-high responders is 12.9%, the % tubulin-high responders is 33.2% (active) and the toxicity was found to be 43.1%.

For `Cc1cccc(-c2ncc(CN3CCC(CO)(CCCc4ccccc4)CC3)cn2)c1`, the % Hoechst-high responders worked out at 2.55%, the % tubulin-high responders is 2.1% (inactive) and the toxicity worked out at 2.96%.

Consider `COc1ccccc1C(c1nnnn1CC1CCCO1)N1CCN(c2ccccc2)CC1` (stereo not given), for which the % Hoechst-high responders came to 1.03%, the % tubulin-high responders was 3.39% (inactive) and the toxicity was found to be 0.528%.

Consider `COc1ccccc1OCCNC(=O)c1cc([N+](=O)[O-])cc([N+](=O)[O-])c1`, for which the % Hoechst-high responders worked out at 1.79%, the % tubulin-high responders is 2.35% (inactive) and the toxicity worked out at 4.5%.

In the case of `CCc1nc2ccccc2c(C(=O)NCc2ccc(OC)cc2)c1C`, the % Hoechst-high responders is 2.73%, the % tubulin-high responders is 2.02% (inactive) and the toxicity is 5.3%.

For `CCOC(=O)c1c(C)[nH]c(C(=O)COc2ccc3c(c2)OCO3)c1C`, the % Hoechst-high responders is 3.29%, the % tubulin-high responders was 2.42% (inactive) and the toxicity is 11.4%.

Consider `CCc1ccc2c(c1)C(c1ccc([N+](=O)[O-])cc1)=NNC(c1ccccc1)=N2`, for which the % Hoechst-high responders came out at 3.31%, the % tubulin-high responders was 2.17% (inactive) and the toxicity is 4.07%.

Turning to `Cc1cc(C)n(-c2cc(Oc3ccccc3)ncn2)n1`, the % Hoechst-high responders was 0.881%, the % tubulin-high responders was 1.4% (inactive) and the toxicity was 3.38%.

On to `O=[N+]([O-])c1ccc(Sc2n[nH]c(-c3ccco3)n2)nc1`, for which the % Hoechst-high responders was found to be 1.75%, the % tubulin-high responders was 2.25% (inactive) and the toxicity came out at 7.26%.

As for `CSc1nc2ccc(NC(=O)c3c(F)cccc3F)cc2s1`, the % Hoechst-high responders is 3.31%, the % tubulin-high responders was 2.54% (inactive) and the toxicity is 0.69%.

Regarding `CCCCNC(=O)CSc1nc2n[nH]c(C)c2c(=N)n1-c1cccc(Cl)c1C`, the % Hoechst-high responders was found to be 2.38%, the % tubulin-high responders was 2% (inactive) and the toxicity is 5.31%.

As to `CC(C)(C)NC(=O)Cn1cnc2cc([N+](=O)[O-])ccc2c1=O`, the % Hoechst-high responders amounted to 1.76%, the % tubulin-high responders was 5.69% (inactive) and the toxicity stood at 5.93%.

As for `Cc1c(CN2CCC(CO)(CCOc3ccccc3)CC2)[nH]c2ccc(Cl)cc12`, the % Hoechst-high responders worked out at 7.79%, the % tubulin-high responders is 27.6% (active) and the toxicity is 29.9%.

Take `CC(C)(O)C#Cc1ncc(C(F)(F)F)cc1Cl`: the % Hoechst-high responders was determined as 2.46%, the % tubulin-high responders is 3.98% (inactive) and the toxicity is 7.29%.

Take `Cc1ccccc1C(=O)Nc1ccc(N2CCCCCC2)cc1`: the % Hoechst-high responders turned out to be 34.7%, the % tubulin-high responders was 13.1% (active) and the toxicity came to 28.4%.

Regarding `CC(C)Cc1nc(Nc2ccc(S(=O)(=O)N3CCCC3)cc2)c2nnn(Cc3ccccc3)c2n1`, the % Hoechst-high responders is 2.68%, the % tubulin-high responders was 3.7% (inactive) and the toxicity was found to be 11.3%.

`Cc1csc(NC(=O)Nc2ccccc2[N+](=O)[O-])n1`: the % Hoechst-high responders amounted to 2.72%, the % tubulin-high responders is 1.89% (inactive) and the toxicity was 4.62%.

On to `Cc1ccccc1-c1nc(C#N)c(NCc2ccco2)o1`, for which the % Hoechst-high responders came to 2.06%, the % tubulin-high responders is 1.4% (inactive) and the toxicity was 7.65%.

`CCCn1c(SCC(=O)Nc2ccc(C)c(S(=O)(=O)N3CCOCC3)c2)n[nH]c1=O`: the % Hoechst-high responders is 2.38%, the % tubulin-high responders is 5.82% (inactive) and the toxicity amounted to 5.63%.

As for `COc1ccc(NC(=O)CSc2nnc(-c3ccccc3F)n2C2CC2)cc1S(N)(=O)=O`, the % Hoechst-high responders stood at 2.54%, the % tubulin-high responders is 1.8% (inactive) and the toxicity is 10.7%.

With `O=[N+]([O-])c1ccc(C=Nc2ccc(Cl)cc2Cl)s1`, the % Hoechst-high responders was found to be 9.57%, the % tubulin-high responders was 11.5% (active) and the toxicity stood at 16%.

Take `O=C(CSc1ccc2nnc(-c3ccccc3)n2n1)N1CCCc2ccccc21`: the % Hoechst-high responders was determined as 4.1%, the % tubulin-high responders was 2.62% (inactive) and the toxicity was determined as 12.3%.

As to `CCCCCCCC1(C)NC(=O)N(CC(=O)Nc2cc(C)on2)C1=O` (stereo not given), the % Hoechst-high responders amounted to 2.15%, the % tubulin-high responders is 3.92% (inactive) and the toxicity turned out to be 9.17%.

As to `COC(=O)Cc1ccc(NC(=S)NCc2ccccc2)cc1`, the % Hoechst-high responders was found to be 2.07%, the % tubulin-high responders was 4.23% (inactive) and the toxicity was 9.97%.

Take `O=C(N/N=C/c1c(Cl)[nH]c2ccccc12)c1sc2ccccc2c1Cl`: the % Hoechst-high responders is 42.8%, the % tubulin-high responders is 18.9% (active) and the toxicity is 32.3%.

Regarding `CN(NC(=O)c1ccccc1)c1nc2ccccc2nc1C(F)(F)F`, the % Hoechst-high responders was determined as 38%, the % tubulin-high responders was 48.6% (active) and the toxicity was 33.5%.

For `Cc1ccc(COc2ccc(/C=N/NC(=O)CN3CCCCC3)cc2)cc1`, the % Hoechst-high responders was 2.2%, the % tubulin-high responders is 1.76% (inactive) and the toxicity is 4.99%.

`Cc1cc(C)c2c3c(sc2n1)C(c1ccccc1)C(C#N)=C(N)O3` (stereo not given): the % Hoechst-high responders amounted to 7.37%, the % tubulin-high responders was 12.3% (inactive) and the toxicity worked out at 9.16%.

Regarding `COCC(C)n1c(C)cc(C(=O)COc2ccc(C)nc2[N+](=O)[O-])c1C` (stereo not given), the % Hoechst-high responders came out at 1.67%, the % tubulin-high responders was 1.5% (inactive) and the toxicity stood at 6.06%.
